Several values for one entry are separate records, joined by “and”; a condition that tells them apart may be missing. Equal values may be shown once. Activity calls are given as the source filed them.
How the values were obtained:
[1] = system: Plasmodium falciparum Sir2 (PF13_0152, Sir2A); experiment: Plasmodium falciparum Sir2A binding compounds – biochemical, small-molecule microarray, 635 nm fluorescence, primary screen (AID 1098); details: fluorescence 635 nm, higher = more signal;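 further: score merges spot fluorescence intensity with its signal-to-noise ratio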
[2] = probe aDKK1 binding to arrayed compounds – biochemical, biotinylated probe, 635/667 nm fluorescence, primary screen (AID 1099); details: small-molecule microarray, higher = more signal;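 further: score merges 667nm spot fluorescence with signal to noise across triplicate slides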
[3] = probe aCHRDL2 binding to arrayed compounds – biochemical, biotinylated probe, 635/667 nm fluorescence, primary screen (AID 1100); details: small-molecule microarray, higher = more signal
[4] = change in splice reporter luminescence, either direction, cell-based, HEK293, spliceosome inhibition project, primary screen (AID 1101); details: HEK293 splicing luciferase reporter, 24 h, higher = more signal, called active from +8 up or from −8 down;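 further: HEK293 cells carrying a splicing-competent luciferase reporter gene; test concentration not given here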
[5] = target: Fibroblast growth factor 10 (Homo sapiens) (UniProt O15520); experiment: compounds binding fibroblast growth factor 10 – biochemical, small-molecule microarray, 635 nm fluorescence, primary screen (AID 1102); details: FGF10 binding, fluorescence 635 nm, higher = more signal
Sequence of Fibroblast growth factor 10 (Homo sapiens) (O15520 whole entry, looked up): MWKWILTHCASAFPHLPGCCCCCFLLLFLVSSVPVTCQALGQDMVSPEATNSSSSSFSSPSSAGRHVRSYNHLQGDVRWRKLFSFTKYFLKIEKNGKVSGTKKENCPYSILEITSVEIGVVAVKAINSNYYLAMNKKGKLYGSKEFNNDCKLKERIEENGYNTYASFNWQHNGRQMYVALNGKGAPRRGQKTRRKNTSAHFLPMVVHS

[6] = system: glycogen synthase kinase-3 (GSK3A per assay name; protocol says GSK3B); experiment: compounds binding glycogen synthase kinase-3 – biochemical, small-molecule microarray, 635 nm fluorescence, GSK3A, primary screen (AID 1103); details: fluorescence 635 nm, higher = more signal; further: the record names both GSK3A and GSK3B
[7] = target: Epidermal growth factor receptor (Homo sapiens) (UniProt P00533); experiment: compounds binding epidermal growth factor receptor – biochemical, small-molecule microarray, 635 nm fluorescence, primary screen (AID 1104); details: EGFR binding, higher = more signal;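 further: score merges 667 nm emission intensity with spot signal to noise over triplicate slides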
Sequence of Epidermal growth factor receptor (Homo sapiens) (P00533 whole entry, looked up): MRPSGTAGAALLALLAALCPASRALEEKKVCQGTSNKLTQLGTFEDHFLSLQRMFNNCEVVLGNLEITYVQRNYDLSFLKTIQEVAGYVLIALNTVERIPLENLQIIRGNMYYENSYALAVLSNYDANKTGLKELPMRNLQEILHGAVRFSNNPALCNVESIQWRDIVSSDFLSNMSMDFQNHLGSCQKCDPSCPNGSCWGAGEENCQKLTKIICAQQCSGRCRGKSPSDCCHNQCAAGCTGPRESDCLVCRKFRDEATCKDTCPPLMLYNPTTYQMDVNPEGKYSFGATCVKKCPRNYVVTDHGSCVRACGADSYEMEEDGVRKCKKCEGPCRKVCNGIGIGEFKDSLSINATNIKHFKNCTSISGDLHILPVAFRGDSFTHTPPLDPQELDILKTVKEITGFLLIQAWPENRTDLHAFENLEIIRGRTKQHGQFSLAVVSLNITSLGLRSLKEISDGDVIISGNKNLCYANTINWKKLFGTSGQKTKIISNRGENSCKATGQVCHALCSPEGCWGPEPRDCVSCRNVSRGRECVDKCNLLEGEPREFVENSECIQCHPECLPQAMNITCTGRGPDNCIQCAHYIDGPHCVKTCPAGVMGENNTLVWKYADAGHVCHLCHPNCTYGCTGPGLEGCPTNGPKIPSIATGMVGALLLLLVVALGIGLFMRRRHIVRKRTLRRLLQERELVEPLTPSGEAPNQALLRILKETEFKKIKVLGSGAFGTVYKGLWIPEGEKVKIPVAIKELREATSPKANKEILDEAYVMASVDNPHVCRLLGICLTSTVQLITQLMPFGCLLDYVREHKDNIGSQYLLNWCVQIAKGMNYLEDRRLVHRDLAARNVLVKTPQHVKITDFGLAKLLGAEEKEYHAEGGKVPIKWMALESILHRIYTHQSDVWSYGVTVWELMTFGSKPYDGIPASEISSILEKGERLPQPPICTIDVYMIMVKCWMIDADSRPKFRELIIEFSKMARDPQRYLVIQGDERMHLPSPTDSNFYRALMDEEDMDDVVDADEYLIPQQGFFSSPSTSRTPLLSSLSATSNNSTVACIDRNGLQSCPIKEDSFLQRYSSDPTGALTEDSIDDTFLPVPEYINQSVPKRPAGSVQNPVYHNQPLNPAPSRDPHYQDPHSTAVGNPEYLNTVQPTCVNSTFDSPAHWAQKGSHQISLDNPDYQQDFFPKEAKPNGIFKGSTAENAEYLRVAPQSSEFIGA

[8] = target: Follistatin-related protein 3 (Homo sapiens) (UniProt O95633); experiment: compounds binding follistatin-related protein 3 – biochemical, small-molecule microarray, 635 nm fluorescence, primary screen (AID 1105); details: FSTL3 binding, higher = more signal;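 further: score merges emission near 667 nm and signal to noise per printed spot across three slides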
Sequence of Follistatin-related protein 3 (Homo sapiens) (O95633 whole entry, looked up): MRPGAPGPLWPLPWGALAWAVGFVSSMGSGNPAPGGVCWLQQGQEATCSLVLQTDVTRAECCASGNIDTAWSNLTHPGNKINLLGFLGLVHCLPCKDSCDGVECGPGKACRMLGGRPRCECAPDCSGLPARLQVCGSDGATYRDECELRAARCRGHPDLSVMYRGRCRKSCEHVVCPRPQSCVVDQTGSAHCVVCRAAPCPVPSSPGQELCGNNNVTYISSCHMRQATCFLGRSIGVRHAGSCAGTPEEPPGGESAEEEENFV

[9] = target: Dickkopf-related protein 1 (Homo sapiens) (UniProt O94907); experiment: small molecules binding DKK1 protein – biochemical, small-molecule microarray, 635 nm fluorescence scan, primary screen (AID 1106); details: higher = more signal;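 further: score merges emission near 667 nm with signal to noise over three replicate slides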
Sequence of Dickkopf-related protein 1 (Homo sapiens) (O94907 whole entry, looked up): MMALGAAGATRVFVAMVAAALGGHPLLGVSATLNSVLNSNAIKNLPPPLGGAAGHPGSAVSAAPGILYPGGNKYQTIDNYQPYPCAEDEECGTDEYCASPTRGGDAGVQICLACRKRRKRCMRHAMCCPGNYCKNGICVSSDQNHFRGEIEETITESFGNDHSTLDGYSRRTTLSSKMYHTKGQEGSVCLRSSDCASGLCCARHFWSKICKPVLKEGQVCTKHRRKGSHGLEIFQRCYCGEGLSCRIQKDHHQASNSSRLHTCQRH

[10] = system: Inhibin beta A chain (activin A); experiment: small molecules binding activin A – biochemical, small-molecule microarray, 635 nm fluorescence scan, primary screen (AID 1107); details: INHBA, higher = more signal;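 further: mouse activin A protein probed at 4.33 µg/mL on printed slides; score merges bound-protein fluorescence near 667 nm with spot signal-to-noise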
[11] = system: Human papillomavirus type 1a protein E7 (residues 44-93); experiment: small molecules binding HPV E7 44-93 – biochemical, small-molecule microarray, residues 44-93, 635 nm fluorescence, primary screen (AID 1108); details: fluorescence 635 nm, higher = more signal;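 further: E7 fragment applied at 1 µg/mL in TBST for 1 h at 4 C; score combines spot fluorescence with its signal to noise ratio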
[12] = hepatitis C replication reporter changes, two-sided – Huh7 cells, luciferase reporter, HCV replication inhibitor project, primary screen (AID 1109); details: Huh7 HCV replicon luciferase reporter, 48 h; higher = more signal;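 further: huh7 hepatoma cells harbouring a luciferase neomycin HCV replicon reporter; luciferase luminescence as measure of HCV replicon replication; test concentration not given here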
[13] = target: Left-right determination factor 2 (Homo sapiens) (UniProt O00292); experiment: small molecules binding LEFTY2 protein – biochemical, small-molecule microarray, 635 nm fluorescence scan, primary screen (AID 1110); details: higher = more signal
Sequence of Left-right determination factor 2 (Homo sapiens) (O00292 whole entry, looked up): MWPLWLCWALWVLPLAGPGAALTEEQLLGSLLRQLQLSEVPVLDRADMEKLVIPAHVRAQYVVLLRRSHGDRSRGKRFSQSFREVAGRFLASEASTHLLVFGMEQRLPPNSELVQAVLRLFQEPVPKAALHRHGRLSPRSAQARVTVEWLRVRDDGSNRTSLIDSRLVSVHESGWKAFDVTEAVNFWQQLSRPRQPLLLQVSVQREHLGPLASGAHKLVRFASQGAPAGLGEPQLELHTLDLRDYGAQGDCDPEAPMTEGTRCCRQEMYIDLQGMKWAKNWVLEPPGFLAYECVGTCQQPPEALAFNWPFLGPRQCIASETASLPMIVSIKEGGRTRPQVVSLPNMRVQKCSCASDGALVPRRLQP

[14] = target: Calmodulin-1 (Homo sapiens) (UniProt P0DP23); experiment: small molecules binding calmodulin-1 with EGTA – biochemical, small-molecule microarray, Cy5-labelled CALM1, profiling panel (AID 1111); details: Cy5-CALM1 binding fluorescence, higher = more signal;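 further: labelled calmodulin applied in Tris saline Tween buffer holding calcium plus EGTA and DTT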
[15] = target: Calmodulin-1 (Homo sapiens) (UniProt P0DP23); experiment: small molecules binding Ca-loaded calmodulin-1 – biochemical, small-molecule microarray, Cy5-labelled CALM1, plus calcium, artefact control for SMM control-protein annotation, profiling panel (AID 1112); details: Cy5-CALM1 binding fluorescence, higher = more signal;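 further: score merges spot fluorescence with signal to noise from triplicate slides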
[16] = probe aWnt5a binding to arrayed compounds – biochemical, biotinylated probe, 635/667 nm fluorescence, primary screen (AID 1113); details: small-molecule microarray, higher = more signal;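 further: score merges 667 nm fluorescence intensity with signal-to-noise per printed feature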
[17] = probe aShh binding to arrayed compounds – biochemical, biotinylated probe, 635/667 nm fluorescence, primary screen (AID 1114); details: small-molecule microarray, higher = more signal;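 further: probe is biotin-labelled aShh protein from a stem cell growth factor screen; measures binding of labelled protein to compounds printed on the slide; score merges feature fluorescence at 667 nm with signal-to-noise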
[18] = probe aNog binding to arrayed compounds – biochemical, biotinylated probe, 635/667 nm fluorescence, primary screen (AID 1115); details: small-molecule microarray, higher = more signal;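 further: probe is biotinylated aNog protein used at 0.15 µg/mL for 1 h at 4 C; z-score combines 667 nm fluorescence of each spot with its signal to noise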
[19] = target: Torsin-1A-interacting protein 1 (Homo sapiens) (UniProt Q5JTV8); experiment: compound microarray binding of lysate hLAP1 – cell lysate, small-molecule microarray, COS7 lysate, 635/667 nm fluorescence, primary screen (AID 1116); details: 635 nm fluorescence, higher = more signal
Sequence of Torsin-1A-interacting protein 1 (Homo sapiens) (Q5JTV8 whole entry, looked up): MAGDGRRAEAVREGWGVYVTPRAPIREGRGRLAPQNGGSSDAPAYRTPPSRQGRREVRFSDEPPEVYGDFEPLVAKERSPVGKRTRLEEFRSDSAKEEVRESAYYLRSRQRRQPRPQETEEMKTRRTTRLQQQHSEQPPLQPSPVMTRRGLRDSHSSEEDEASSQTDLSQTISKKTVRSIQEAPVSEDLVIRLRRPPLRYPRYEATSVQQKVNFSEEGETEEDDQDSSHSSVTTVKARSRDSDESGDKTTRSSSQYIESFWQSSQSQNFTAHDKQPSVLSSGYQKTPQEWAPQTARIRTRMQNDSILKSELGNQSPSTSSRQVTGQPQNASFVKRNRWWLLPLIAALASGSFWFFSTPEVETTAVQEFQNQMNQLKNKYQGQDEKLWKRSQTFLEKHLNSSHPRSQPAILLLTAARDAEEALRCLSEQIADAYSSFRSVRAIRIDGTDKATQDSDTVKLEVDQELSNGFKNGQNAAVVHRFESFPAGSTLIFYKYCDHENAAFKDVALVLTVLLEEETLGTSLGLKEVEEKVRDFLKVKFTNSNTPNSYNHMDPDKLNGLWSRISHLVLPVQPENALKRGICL

[20] = target: Alpha-bungarotoxin (Bungarus multicinctus) (UniProt P60615); experiment: compounds binding labelled alpha-BTX control protein – biochemical, small-molecule microarray, Alexa647 label, 635/667 nm fluorescence, artefact control for SMM control protein annotation, profiling panel (AID 1117); details: alpha-BTX-A647 binding fluorescence, higher = more signal
Sequence of Alpha-bungarotoxin (Bungarus multicinctus) (P60615 whole entry, looked up): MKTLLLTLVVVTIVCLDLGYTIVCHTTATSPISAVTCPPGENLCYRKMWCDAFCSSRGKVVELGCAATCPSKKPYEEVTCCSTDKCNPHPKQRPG

Row | Compound | composite z-score [1] | composite z-score [2] | composite z-score [3] | z-score [4] | composite z-score [5] | composite z-score [6] | composite z-score [7] | composite z-score [8] | composite z-score [9] | composite z-score [10] | composite z-score [11] | z-score [12] | composite z-score [13] | composite z-score [14] | composite z-score [15] | composite z-score [16] | composite z-score [17] | composite z-score [18] | composite z-score [19] | composite z-score [20]
1 | C=CCN(CCCC)C(=O)C1N(c2c(Cl)cccc2CO)C(=O)C2C(C(=O)O)C3C=CC21O3 (stereo not given) | 0.934 and -0.194 | 0.0215 and -0.0881 | 1.08 and 0.748 | -0.786 (inactive) and -0.929 (inactive) | -0.613 and -1.38 | -2.1 and -0.938 | -1.71 and -1.18 | -2.37 and -1.28 | -2.46 and -2.71 | -1.41 and -0.0137 | -1.84 and 0.389 | -0.325 and -0.567 | -3.23 and -2.18 | -0.623 and -0.783 | 0.713 and -0.0889 | -0.144 and -0.0894 | 0.151 and -0.279 | 0.0107 and 0.242 | -0.529 and -0.927 | -0.406 and -1.31
2 | C=CCN(CCCCC)C(=O)C1N(C(C)(C)CO)C(=O)C2C(C(=O)O)C3C=CC21O3 (stereo not given) | -0.0662 and -1.13 | -0.706 and -0.0156 | 0.767 and 0.884 | 0.507 (inactive) and 0.484 (inactive) | -1.96 and -0.741 | -1.35 and -0.534 | -1.79 and -1.92 | -1.65 and -2.06 | -1.61 and -2.14 | -3.53 and -1.16 | -2.03 and -0.698 | -0.954 and -0.659 | -1.51 and -1.83 | -0.569 and -0.284 | 0.515 and 1.07 | -0.297 and -0.176 | -0.0626 and -0.138 | -0.0809 and 0.274 | -1.47 and -0.47 | -1.26 and -2.68
3 | C=CCN(C(=O)C1N(CCCCCCO)C(=O)C2C(C(=O)O)C3C=CC21O3)C(C)(C)C (stereo not given) | 2.09 and 0.74 | -0.164 and -0.432 | 0.991 and 1.09 | 0.717 (inactive) and 1.5 (inactive) | -2.17 and -2.31 | -1.18 and -1.05 | -2.13 and -1.6 | -2.45 and -1.52 | -3.24 and -3.14 | -3.68 and -2.77 | -1.46 and -0.783 | 0.31 and -0.387 | -3.98 and -3.63 | -0.332 and -0.397 | 0.915 and 0.825 | -0.348 and -0.364 | -0.221 and -0.123 | -0.176 and 0.338 | -1.85 and -0.489 | -1.42 and -1.95
4 | CCOC(=O)c1ccc(NC(=O)O[C@H]2[C@H](OC(=O)Nc3ccccc3)[C@@H](OC(=O)Nc3ccccc3)[C@@H](OC)O[C@@H]2CO)cc1 | 1.54 and 1.64 | 1 | 0.861 and 0.911 | 1.59 (inactive) and -0.984 (inactive) | 1.13 and 1.42 | 1.24 and 1.34 | 0.329 and 0.0234 | 1.34 and 1.42 | 0.414 and 0.17 | 0.375 and 0.563 | 0.249 and 1.18 | -3.3 and -1.82 | 0.772 and 0.53 | 2.04 and 1.81 | 0.114 and -0.0271 | 0.0618 and 0.199 | 0.613 and 0.204 | 1.32 and 0.386 | 1.2 and 1.5 | 2.04 and 1.85

Reference: PubChem BioAssay
